In the library only some 0.54% were active in any assay of this set; here they are far more common.
EPAC1 antag: qHTS for Antagonist of cAMP-regulated guanine nucleotide exchange factor 3 (EPAC1): primary screen | Rap guanine nucleotide exchange factor 3 (Homo sapiens), O95398 | EPAC1 GEF assay, Rap1b-BODIPY-GDP exchange fluorescence | Potency, µM (titrated, usually from 115 µM), usual class: inhibitors | 360,000 compounds, 0.14% hits | AID 720709, 2013; note: nearly all actives have a fitted effect of over 50% in size
ERG Ets-DNA blk: qHTS for Small Molecule Inhibitors of the ERG Ets/DNA interaction; 370,000 compounds, 0.028% hits; fluorescence polarization, His-ERG Ets domain / labelled DNA; Potency, µM (highest dose often 76.9 µM), hits mostly inhibitors; active = well fitted inhibition curve with a large enough effect in the polarisation, with a control signal flat; inconclusive = small, poorly fitted or top-dose-only effect, or effect the other way, or a change in a side signal; inactive = no such curve, though single readings can be large or run the other way; the % refers to the polarisation;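 note: polarization taken with two DNA probes labelled with fluorescein and Texas red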
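His-tagged ERG Ets domain (1 uM in the protein solution; 300mM KCl, 50mM Tris-HCl, 1mM EDTA, 1mM DTT, pH 7.5) received compound, then a probe mix of 5 nM fluorescein-DNA and 100nM Texas-615-DNA. Fluorescence polarization was read for both dyes.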
EPAC2 agonist: qHTS for Agonist of cAMP-regulated guanine nucleotide exchange factor 4 (EPAC2): primary screen; EPAC2 activation, biochemical qHTS; response scale: 100% = 6.5 mM cAMP response; Potency, µM (highest dose often 154 µM), hits mostly activators; 360,000 compounds, 0.079% hits; AID 720711, 2013; Rap guanine nucleotide exchange factor 4 (Homo sapiens), Q8WZA2; note: nearly all actives have a fitted effect of over 50% in size
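Fluorescence exchange assay: 100 nM EPAC2 with 250 nM RAP1B-BODIPY-GDP and 50 uM GDP; compounds tested as a concentration-titration series (qHTS). Loss of Rap1-bound BODIPY-GDP fluorescence read at 480/540 nm; data normalized to 6.5 mM cAMP.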
TDP1 inh: qHTS Assay for Inhibitors of Tyrosyl-DNA Phosphodiesterase (TDP1) | 350,000 compounds, 0.28% hits | recombinant TDP1, AlphaScreen DNA substrate cleavage | AID 485290, 2010 | Tyrosyl-DNA phosphodiesterase 1 (Homo sapiens), Q9NUW8 | Potency, µM (series often up to 130 µM), most hits filed as inhibitors; note: nearly all actives have a fitted effect of over 40% in size
Target sequence (Q9NUW8 whole entry, looked up): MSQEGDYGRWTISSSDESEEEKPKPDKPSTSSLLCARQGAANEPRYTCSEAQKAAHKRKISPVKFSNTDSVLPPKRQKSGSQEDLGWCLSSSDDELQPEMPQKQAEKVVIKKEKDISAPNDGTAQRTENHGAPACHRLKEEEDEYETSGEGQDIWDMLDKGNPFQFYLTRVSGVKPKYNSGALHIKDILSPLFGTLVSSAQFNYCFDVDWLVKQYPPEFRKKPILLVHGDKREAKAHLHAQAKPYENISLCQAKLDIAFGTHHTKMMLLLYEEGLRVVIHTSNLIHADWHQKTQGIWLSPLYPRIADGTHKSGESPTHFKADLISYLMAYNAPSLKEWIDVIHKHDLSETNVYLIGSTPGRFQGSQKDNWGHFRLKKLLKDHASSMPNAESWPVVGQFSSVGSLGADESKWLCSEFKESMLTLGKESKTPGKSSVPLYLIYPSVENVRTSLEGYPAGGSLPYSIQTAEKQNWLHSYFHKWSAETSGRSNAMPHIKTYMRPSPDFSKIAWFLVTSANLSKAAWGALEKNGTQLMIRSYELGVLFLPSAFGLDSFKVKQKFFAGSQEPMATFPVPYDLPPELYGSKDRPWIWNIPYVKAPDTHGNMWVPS
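E. coli-derived human Tdp1, 1 nM final. Cpd preinc 15 min RT; substrate 15 nM final, 5 min RT; AS bead mix 10 ug/ml final, 10 min RT. Signal loss = tyrosine-FITC cleavage. No-enzyme wells = max signal.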
EPAC2 antag: qHTS for Antagonist of cAMP-regulated guanine nucleotide exchange factor 2 (EPAC2): primary screen; Rap guanine nucleotide exchange factor 4 (Homo sapiens), Q8WZA2; Potency, µM (series often up to 114 µM), usual class: inhibitors; EPAC2 GEF exchange of Rap1B-BODIPY-GDP, fluorescence; 360,000 compounds, 0.18% hits; note: nearly all actives have a fitted effect of over 45% in size
EPAC1 agonist: qHTS for Agonist of cAMP-regulated guanine nucleotide exchange factor 3 (EPAC1): primary screen. Rap guanine nucleotide exchange factor 3 (Homo sapiens), O95398. EPAC1 agonist qHTS, biochemical assay; response scale: 100% = response to 6.5 mM cAMP. Potency, µM (doses to about 154 µM), hits mostly activators. 360,000 compounds, 0.073% hits. AID 720707, 2013; note: nearly all actives have a fitted effect of over 60% in size
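Multi-concentration qHTS readout: loss of Rap1B-bound BODIPY-GDP fluorescence driven by 100 nM EPAC1 with excess GDP (50 uM), monitored kinetically at room temperature; agonist response expressed relative to 6.5 mM cAMP.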
Of the large screens only hits and unclear results are named; the others gave an inactive call. Unless noted, calls come from the whole dose curve; as a rule, active = well fitted curve in the direction sought with a large enough effect; inconclusive = small, poorly fitted or top-dose-only effect, or another doubt; inactive = no such curve, though single readings can be large; an effect the other way counts as inactive or inconclusive.

CC1CN(S(=O)(=O)c2cccc(C(=O)Nc3ccccc3N3CCCCC3)c2)CC(C)O1 (configuration not stated)	none
Cc1cc(C)n(-c2nc(Nc3ccccc3)nc(-n3nc(C)cc3C)n2)n1	TDP1 inh 44.7µM (no result: ERG Ets-DNA blk)
O=C(OCCN1C(=O)c2cccc3c(N4CCOCC4)ccc(c23)C1=O)c1cccc(Cl)c1	EPAC1 agonist 25.1µM
COc1cc(/C=C/C(=O)c2ccc3c(c2)OCCO3)cc(Br)c1OCC(=O)N(C)C	EPAC1 antag 79.4µM
O=C(Nc1nc2nccc(-c3ccccc3)n2n1)c1ccccc1	TDP1 inh 79.4µM
COc1ccc(-c2nc3ccccc3n2Cc2ccccc2)cc1COc1ccc(NC(C)=O)cc1	none (no result: EPAC1 antag, ERG Ets-DNA blk, EPAC2 agonist, EPAC2 antag, EPAC1 agonist)
NS(=O)(=O)c1ccc2c(c1)C1C=CCC1C(C1CC=CCC1)N2 (configuration not stated)	EPAC1 antag 70.8µM
CCC(=O)NC(c1ccc(Br)o1)c1cc(Cl)c2cccnc2c1O (configuration not stated)	none (no result: EPAC1 antag, ERG Ets-DNA blk, EPAC2 agonist, EPAC2 antag, EPAC1 agonist)
O=c1c2ccccc2nc2ccc(NCc3ccco3)nn12	TDP1 inh 50µM
O=C(Nc1ccc(S(=O)(=O)NCc2ccco2)cc1)c1ccc(F)cc1	TDP1 inh 56.2µM
O=C(CSc1nnc(Nc2ccccc2F)s1)NC(=O)CN1CCCC1=O	TDP1 inh 14.1µM
COc1ccc(C2N(Cc3ccccc3)C(=O)c3ccccc3N2C)cc1COc1ccc(NC(C)=O)cc1 (configuration not stated)	none (no result: EPAC1 antag, ERG Ets-DNA blk, EPAC2 agonist, EPAC2 antag, EPAC1 agonist)
O=C(O)c1cccc(NC(=S)NC(NC(=O)c2cccc([N+](=O)[O-])c2)C(Cl)(Cl)Cl)c1 (configuration not stated)	TDP1 inh 79.4µM
COc1ccc(-c2nnc3ccc(SC(C)C)nn23)cc1OC	none (no result: EPAC1 antag, ERG Ets-DNA blk, EPAC2 agonist, EPAC2 antag, EPAC1 agonist)
Cc1sc2nc3ccc(NCc4ccco4)nn3c(=O)c2c1C	none
O=C(c1ccc2c(c1)OCCO2)N1CCN(c2nc(-c3cccs3)nc3ccccc23)CC1	none (no result: EPAC1 antag, ERG Ets-DNA blk, EPAC2 agonist, EPAC2 antag, EPAC1 agonist)
CNc1ccc2c3c(cccc13)C(=O)N(C)C2=O	ERG Ets-DNA blk inconclusive, EPAC2 agonist inconclusive, EPAC1 agonist 100µM (no result: TDP1 inh)
O=S(=O)(O)c1ccc2c(c1)-c1nc-2nc2[nH]c(nc3nc(nc4[nH]c(n1)c1ccc(S(=O)(=O)O)cc41)-c1ccc(S(=O)(=O)O)cc1-3)c1ccc(S(=O)(=O)O)cc21	TDP1 inh 0.1µM (no result: EPAC1 antag, ERG Ets-DNA blk, EPAC2 agonist, EPAC2 antag, EPAC1 agonist)
CN1c2ccccc2C(C)(C)C12C=Cc1cc(O)ccc1O2 (configuration not stated)	EPAC1 agonist inconclusive (no result: ERG Ets-DNA blk)
C/C(=N\NC(=O)c1cc(O)cc(O)c1)c1ccc(NC(=O)Cc2ccccc2)cc1	EPAC1 antag inconclusive, TDP1 inh 1.78µM
CC(=O)c1ccc2c(c1)C1C=CCC1C(C(=O)O)N2 (configuration not stated)	EPAC1 antag 50.1µM
CCN1/C(=C/C=C/c2sc3ccccc3[n+]2CC)Sc2ccccc21	none (no result: TDP1 inh)
O=C(Nc1nc2nccc(-c3ccccc3)n2n1)c1ccc(F)cc1	none
O=C(O)c1ccccc1-c1c2ccc(=O)cc-2oc2cc(O)ccc12	none (no result: EPAC1 antag, ERG Ets-DNA blk, EPAC2 agonist, EPAC2 antag, EPAC1 agonist)
CC(=O)[C@]1(O)Cc2c(O)c3c(c(O)c2[C@@H](O[C@H]2C[C@H](N)[C@H](O)[C@H](C)O2)C1)C(=O)c1ccccc1C3=O	ERG Ets-DNA blk 3.16µM, EPAC2 agonist 112µM, EPAC1 agonist 100µM
Cc1cccn2c(=O)c3cc(C#N)c(=NC(=O)c4ccccc4)n(Cc4ccco4)c3nc12	EPAC1 antag 89µM, ERG Ets-DNA blk inconclusive, EPAC2 antag inconclusive (no result: TDP1 inh)
COc1ccccc1N(CC(=O)Nc1cc(C)on1)S(=O)(=O)c1ccc(Cl)cc1	EPAC2 agonist 4µM
O=C(O)CN1C(=O)/C(=C/c2ccc(-c3cccc(Cl)c3)o2)SC1=S	none (no result: EPAC1 antag, ERG Ets-DNA blk, EPAC2 agonist, EPAC2 antag, EPAC1 agonist)
CS(=O)(=O)c1ccc(C(=O)OCC(=O)N2CCc3ccccc32)cc1[N+](=O)[O-]	none (no result: EPAC1 antag, ERG Ets-DNA blk, EPAC2 agonist, EPAC2 antag, EPAC1 agonist)
CC(=O)c1cc2c(s1)c1cnn(Cc3ccccc3F)c(=O)c1n2C	none (no result: EPAC1 antag, ERG Ets-DNA blk, EPAC2 agonist, EPAC2 antag, EPAC1 agonist)
O=P(c1ccccc1)(c1ccccc1)c1cnc2ccccn12	none (no result: EPAC1 antag, ERG Ets-DNA blk, EPAC2 agonist, EPAC2 antag, EPAC1 agonist)
O=C(OCC#CCSc1nnc(-c2cc3ccccc3cc2O)o1)c1ccc(F)cc1	none (no result: EPAC1 antag, ERG Ets-DNA blk, EPAC2 agonist, EPAC2 antag, EPAC1 agonist)
CC(Oc1ccc(Cl)cc1Cl)c1ccn[nH]1 (configuration not stated)	EPAC2 antag 45µM
Cc1ccc(Nc2nc(NCc3ccco3)nc3nccnc23)c(C)c1	TDP1 inh 8.91µM (no result: EPAC1 antag, ERG Ets-DNA blk, EPAC2 agonist, EPAC2 antag, EPAC1 agonist)
O=C(CCc1nnc2ccc(NCc3ccco3)nn12)Nc1ccccn1	TDP1 inh 25µM
Cc1ccc(Nc2nc(NCc3ccco3)nc3nccnc23)cc1	none (no result: EPAC1 antag, ERG Ets-DNA blk, EPAC2 agonist, EPAC2 antag, EPAC1 agonist)
CSCC[C@H](N)C(=O)N[C@@H](CO)C(=O)N[C@@H](CCCN=C(N)N)C(=O)N1CCC[C@H]1C(=O)N[C@@H](C)C(=O)N[C@@H](CS)C(=O)N1CCC[C@H]1C(=O)N[C@@H](CC(N)=O)C(=O)N[C@@H](CC(=O)O)C(=O)N[C@@H](CCCCN)C(=O)N[C@@H](Cc1ccc(O)cc1)C(=O)N[C@@H](CCC(=O)O)C(=O)O	none (no result: EPAC1 antag, ERG Ets-DNA blk, EPAC2 agonist, EPAC2 antag, EPAC1 agonist)
O=C(COC(=O)c1ccc(S(=O)(=O)NCc2ccco2)cc1)NCc1ccc(F)cc1	none
COc1ccccc1OCCn1c(CCNC(=O)C2CCCCC2)nc2ccccc21	none (no result: EPAC1 antag, ERG Ets-DNA blk, EPAC2 agonist, EPAC2 antag, EPAC1 agonist)
O=C(Nc1nc2c(s1)CN(Cc1ccccc1)CC2)C1CCC1	none
COc1cccc(CNc2ccc(S(=O)(=O)Nc3nccs3)cc2)c1O	EPAC2 antag inconclusive
COc1ccccc1C(=O)Nc1nnc(-c2ccco2)s1	TDP1 inh 50.1µM (no result: ERG Ets-DNA blk)

Bioassay records: PubChem, National Center for Advancing Translational Sciences (NCATS)
